Values joined by “and” are separate entries in the source; they are usually repeats but may differ in a detail not shown here. Equal values may be shown once. Values without a mark were called inactive. Inconclusive results are not listed. Where a call stands in place of a potency, no number is given. Active and inactive are the calls of the source. Calls follow the shape of the dose curve; as a rule, active = well fitted curve in the direction sought with a large enough effect in the repeat runs; inconclusive = weak or mixed curves; inactive = no such curve, though single readings can be large; an effect the other way counts as inactive or inconclusive.
Assays:
[1] = Caspase-3/7 induction in CHO-K1 cells by small molecules, qHTS cell viability counter screen (AID 1346979); also: nearly all actives have a fitted effect of over 35% in size
Outline: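 Cells (CHO-K1, wild type) are plated at 1,500 per well and incubated 5hr. Test compounds in DMSO are then pinned in, followed by 16hr at 37C and 5% CO2. Viability is read by CellTiter-Fluor fluorescence after 1hr.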

[2] = Caspase-3/7 induction in CHO-K1 cells by small molecules, qHTS assay (AID 1346980); also: nearly all actives have a fitted effect of over 15% in size
Outline: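 Wild-type CHO-K1 cells exposed to compounds for 17hr at 37 C, 5% CO2. Caspase-3/7 activity then measured by Caspase-Glo 3/7 luminescence after 30min at room temperature.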

[3] = Caspase-3/7 induction in HepG2 cells by small molecules, qHTS cell viability counter screen (AID 1346981); also: series mostly up to about 92 µM; nearly all actives have a fitted effect of over 30% in size
Outline: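 Counter screen for cytotoxicity: HepG2 exposed 16 hr to compounds, then CellTiter-Fluor viability signal (fluorescence, 1 hr reagent incubation).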

[4] = molecular target: Nuclear receptor subfamily 1 group I member 2 (Homo sapiens) (UniProt O75469); assay: Human pregnane X receptor (PXR) small molecule agonists, qHTS assay (AID 1346982); also: nearly all actives have a fitted effect of over 35% in size; also: potency is read from the fitted curve at half-maximal effect
Chain of Nuclear receptor subfamily 1 group I member 2 (Homo sapiens) (O75469 whole entry, looked up): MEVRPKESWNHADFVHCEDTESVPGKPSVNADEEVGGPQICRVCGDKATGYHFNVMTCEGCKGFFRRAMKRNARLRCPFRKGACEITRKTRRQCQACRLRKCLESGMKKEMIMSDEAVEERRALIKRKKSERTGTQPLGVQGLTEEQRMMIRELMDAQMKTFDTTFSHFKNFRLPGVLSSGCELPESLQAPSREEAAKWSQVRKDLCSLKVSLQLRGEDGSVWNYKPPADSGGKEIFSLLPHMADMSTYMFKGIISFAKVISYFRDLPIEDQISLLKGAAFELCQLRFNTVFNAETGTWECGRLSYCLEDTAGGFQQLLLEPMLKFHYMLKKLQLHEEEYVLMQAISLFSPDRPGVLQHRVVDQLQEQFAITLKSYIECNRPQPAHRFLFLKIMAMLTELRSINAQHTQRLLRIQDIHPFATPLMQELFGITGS
Outline: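 Luminescence (ONE-Glo, 30 min RT) after 24 hr compound exposure of PXR-Luc HepG2 cells; cells rested 5 hr post-plating in 5% charcoal-stripped FBS medium.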

[5] = molecular target: Cytochrome P450 2D6 (Homo sapiens) (UniProt P10635); assay: Cytochrome P450 Family 2 Subfamily D Member 6 (CYP2D6) small molecule antagonists: luciferase reporter qHTS assay (AID 1671196); also: nearly all actives have a fitted effect of over 50% in size; also: potency is read from the fitted curve at half-maximal effect
Chain of Cytochrome P450 2D6 (Homo sapiens) (P10635 whole entry, looked up): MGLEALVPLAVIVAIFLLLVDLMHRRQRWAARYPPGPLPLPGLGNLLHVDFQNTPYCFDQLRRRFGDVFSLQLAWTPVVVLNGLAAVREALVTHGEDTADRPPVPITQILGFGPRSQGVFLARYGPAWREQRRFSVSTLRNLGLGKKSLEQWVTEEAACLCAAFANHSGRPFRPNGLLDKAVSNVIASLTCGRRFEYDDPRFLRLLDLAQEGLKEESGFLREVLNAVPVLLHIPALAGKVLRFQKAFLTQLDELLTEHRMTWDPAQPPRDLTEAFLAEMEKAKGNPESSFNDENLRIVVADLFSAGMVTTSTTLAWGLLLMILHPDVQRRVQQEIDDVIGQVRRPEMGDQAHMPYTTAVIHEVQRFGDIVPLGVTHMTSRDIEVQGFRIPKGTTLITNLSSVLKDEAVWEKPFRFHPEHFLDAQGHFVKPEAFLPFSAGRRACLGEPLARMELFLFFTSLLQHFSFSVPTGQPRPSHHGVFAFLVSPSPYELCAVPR
Outline: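 Inhibition of CYP2D6 was gauged by loss of luminescence, since light produced tracks the luciferin generated from a proluciferin substrate. A 10 min room-temperature preincubation preceded 1 h NADPH-supported turnover.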

[6] = molecular target: Cytochrome P450 2C19 (Homo sapiens) (UniProt P33261); assay: Cytochrome P450 Family 2 Subfamily C Member 19 (CYP2C19) small molecule antagonists: luciferase reporter qHTS assay (AID 1671197); also: nearly all actives have a fitted effect of over 65% in size; also: potency is read from the fitted curve at half-maximal effect
Chain of Cytochrome P450 2C19 (Homo sapiens) (P33261 whole entry, looked up): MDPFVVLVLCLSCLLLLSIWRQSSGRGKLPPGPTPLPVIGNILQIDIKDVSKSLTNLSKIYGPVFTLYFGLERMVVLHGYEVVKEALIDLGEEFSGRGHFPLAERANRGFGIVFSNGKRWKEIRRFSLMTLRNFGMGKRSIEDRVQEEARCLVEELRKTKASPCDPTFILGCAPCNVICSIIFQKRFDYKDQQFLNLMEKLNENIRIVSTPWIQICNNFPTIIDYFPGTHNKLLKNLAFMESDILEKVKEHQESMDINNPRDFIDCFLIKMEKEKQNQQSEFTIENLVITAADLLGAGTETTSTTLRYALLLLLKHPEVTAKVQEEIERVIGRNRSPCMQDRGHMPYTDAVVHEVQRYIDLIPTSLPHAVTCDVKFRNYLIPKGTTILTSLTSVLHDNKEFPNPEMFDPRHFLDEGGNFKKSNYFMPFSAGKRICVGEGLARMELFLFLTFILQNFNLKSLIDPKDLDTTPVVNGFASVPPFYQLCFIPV
Outline: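 First, compounds are pinned into enzyme-substrate mix and held 10 min at room temperature. Second, NADPH regeneration solution is added and plates incubate 1 h at 37C. Third, detection reagent is added and luminescence read after 20 min.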

[7] = molecular target: Nuclear receptor subfamily 1 group I member 2 (Rattus norvegicus) (UniProt Q9R1A7); assay: Rat pregnane X receptor (rPXR) activation by small molecules, qHTS assay (AID 1346983); settings: rPXR luciferase reporter cells, One-Glo luminescence, 24 h; max activation: hits give high values; also: nearly all actives have a fitted effect of over 20% in size; also: potency is read from the fitted curve at half-maximal effect
Chain of Nuclear receptor subfamily 1 group I member 2 (Rattus norvegicus) (Q9R1A7 whole entry, looked up): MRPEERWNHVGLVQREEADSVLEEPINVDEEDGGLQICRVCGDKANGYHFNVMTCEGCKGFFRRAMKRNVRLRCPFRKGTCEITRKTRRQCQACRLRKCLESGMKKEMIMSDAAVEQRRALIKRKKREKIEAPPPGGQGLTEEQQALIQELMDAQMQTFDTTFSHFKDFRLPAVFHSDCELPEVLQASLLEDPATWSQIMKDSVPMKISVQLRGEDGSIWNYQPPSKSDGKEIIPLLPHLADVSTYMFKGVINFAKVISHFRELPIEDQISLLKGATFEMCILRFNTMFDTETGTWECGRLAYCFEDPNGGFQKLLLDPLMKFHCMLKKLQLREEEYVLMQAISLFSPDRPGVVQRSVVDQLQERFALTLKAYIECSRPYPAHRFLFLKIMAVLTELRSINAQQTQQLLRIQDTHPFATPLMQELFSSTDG
Outline: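 Cell-based rPXR activation assay: rPXR cells, 2,000 per well, rested 5hr at 37 C, then exposed to compounds in DMSO for 24 hr at 37 C. Luciferase activity read by One-Glo luminescence after 30 min at room temperature.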

[8] = molecular target: Nuclear receptor subfamily 1 group I member 2 (Homo sapiens) (UniProt O75469); assay: CYP3A4 induction through human pregnane X receptor (PXR) by small molecules, qHTS assay (AID 1346984); also: nearly all actives have a fitted effect of over 40% in size; also: potency is read from the fitted curve at half-maximal effect
Outline: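 DPX-2 reporter cells; 24h cpd, 37C; Luciferin-IPA 3uM final x3h; One-Glo 30 min RT; lumi read.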

[9] = molecular target: Nuclear receptor subfamily 1 group I member 2 (Homo sapiens) (UniProt O75469); assay: Human pregnane X receptor (PXR) activation by small molecules, qHTS assay (AID 1346985); also: nearly all actives have a fitted effect of over 40% in size
Outline: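 DPX-2 cells (HepG2 co-transfected with a PXR response element and a CYP3A4-promoter luciferase construct) were seeded at 2,000 per well, rested 5 hr at 37C, then exposed to DMSO-dissolved compounds for 24 hr. Activation was read as luciferase luminescence.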

[10] = molecular target: Cytochrome P450 2C9 (Homo sapiens) (UniProt P11712); assay: Cytochrome P450 Family 2 Subfamily C Member 9 (CYP2C9) small molecule antagonists: luciferase reporter qHTS assay (AID 1671198); also: series mostly up to about 120 µM; nearly all actives have a fitted effect of over 50% in size
Chain of Cytochrome P450 2C9 (Homo sapiens) (P11712 whole entry, looked up): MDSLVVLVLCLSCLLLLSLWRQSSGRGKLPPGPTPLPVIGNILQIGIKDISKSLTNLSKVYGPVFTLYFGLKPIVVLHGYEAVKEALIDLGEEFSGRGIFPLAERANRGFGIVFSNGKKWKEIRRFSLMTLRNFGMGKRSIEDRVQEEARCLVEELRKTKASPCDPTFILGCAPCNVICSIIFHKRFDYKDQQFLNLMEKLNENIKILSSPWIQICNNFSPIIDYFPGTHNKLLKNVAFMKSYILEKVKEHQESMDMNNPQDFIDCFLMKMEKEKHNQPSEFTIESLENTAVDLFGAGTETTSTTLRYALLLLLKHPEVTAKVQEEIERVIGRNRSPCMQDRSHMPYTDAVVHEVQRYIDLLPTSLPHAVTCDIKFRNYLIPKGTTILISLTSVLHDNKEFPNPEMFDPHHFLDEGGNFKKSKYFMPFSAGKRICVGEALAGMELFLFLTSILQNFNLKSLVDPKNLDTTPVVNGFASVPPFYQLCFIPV
Outline: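 P450-Glo proluciferin substrate with CYP2C9 enzyme; 10 min RT preincubation, then NADPH regeneration 1 h at 37C; luciferin detection reagent 20 min RT, luminescence in relative luminescence units.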

In the case of `CC(C)(C)C(=O)c1ccccc1`, the Potency [1] is reported as “inactive”, the outcome [2] is reported as “inactive” and the Potency [3] is reported as “inactive”. For the same molecule, the Potency [4] was “inactive”, the Potency [5] was “inactive” and the Potency [6] was “inactive”.

With `CN(C)C(=O)Oc1cccc([N+](C)(C)C)c1` the Potency [1] was “inactive”, the outcome [2] was “inactive” and the Potency [3] was “inactive”. For the same molecule, the Potency [4] was “inactive”, the max activation [7] was -2.37% and the Potency [8] was “inactive”. For the same molecule, the Potency [9] was “inactive”, the Potency [5] was “inactive” and the Potency [10] was “inactive”.

With `CCCCCC(=O)OCCc1ccccc1` the Potency [1] was “inactive”, the outcome [2] was “inactive” and the Potency [3] was “inactive”. For the same molecule, the Potency [4] was “inactive” and the Potency [5] was “inactive”.

With `CN1CC(=O)N/C1=N/C(=O)Nc1cccc(Cl)c1` the Potency [1] was “inactive”, the outcome [2] was “inactive” and the Potency [3] was “inactive”. The Potency [4] was 13.3 µM (active), the Potency [8] was “inactive” and the Potency [9] was “inactive”. The Potency [10] was “inactive”.

With `CO/N=C(\C(=O)N[C@@H]1C(=O)N2C(C(=O)O)=C(CSc3nc(=O)c(O)nn3C)CS[C@H]12)c1csc(N)n1` the Potency [1] was “inactive”, the outcome [2] was “inactive” and the Potency [3] was “inactive”. For the same molecule, the Potency [4] was “inactive”, the max activation [7] was -3.34% and the Potency [8] was “inactive”. For the same molecule, the Potency [9] was “inactive” and the Potency [6] was “inactive”.

With `Cc1ccc(-c2ncc(Cl)cc2-c2ccc(S(C)(=O)=O)cc2)cn1` the Potency [1] was “inactive”, the outcome [2] was “inactive” and the Potency [3] was “inactive”. The Potency [4] was “inactive”, the max activation [7] was 7.56% and the Potency [9] was “inactive”. The Potency [6] was “inactive”.

In the case of `CNC(=O)Nc1ccc(Cl)c(Cl)c1`, the Potency [1] is reported as “inactive”, the outcome [2] is reported as “inactive” and the Potency [3] is reported as “inactive”. The Potency [4] was 34.4 µM (active), the Potency [5] was “inactive” and the Potency [6] was 28.3 µM (active).

For `CC(=O)OCC(=O)[C@@]1(O)[C@H](C)C[C@H]2[C@@H]3CCC4=CC(=O)C=C[C@]4(C)[C@@]3(F)[C@@H](O)C[C@@]21C`, the Potency [1] was “inactive”, the outcome [2] was “inactive” and the Potency [3] was “inactive”. The Potency [4] was “inactive”, the Potency [8] was “inactive” and the Potency [9] was “inactive”. The Potency [5] was “inactive” and the Potency [6] was “inactive”.

With `CCCCCCCCCC[N+](C)(C)[O-]` the Potency [1] was “inactive”, the outcome [2] was “inactive” and the Potency [3] was “inactive”. The Potency [4] was “inactive” and the Potency [5] was 35.6 µM (active).

With `CCCCCCCCN1CCCC1=O` the Potency [1] was “inactive”, the outcome [2] was “inactive” and the Potency [3] was “inactive”. For the same molecule, the Potency [4] was 24.3 µM (active), the Potency [5] was “inactive” and the Potency [6] was 10 µM (active).

In the case of `CCCCCCCCCCCCCCCCCCO`, the Potency [1] is reported as “inactive”, the outcome [2] is reported as “inactive” and the Potency [3] is reported as “inactive”. The Potency [4] was “inactive”, the max activation [7] was -0.712% and the Potency [8] was “inactive”. For the same molecule, the Potency [9] was “inactive”, the Potency [5] was “inactive” and the Potency [6] was “inactive”. The Potency [10] was “inactive”.

In the case of `C[N+]12CCC(CC1)C(OC(=O)C(O)(c1ccccc1)c1ccccc1)C2` (stereo unspecified), the Potency [1] is reported as “inactive”, the outcome [2] is reported as “inactive” and the Potency [3] is reported as “inactive”. The Potency [4] was “inactive”, the max activation [7] was -2.26% and the Potency [8] was “inactive”. For the same molecule, the Potency [9] was “inactive” and the Potency [6] was “inactive”.

With `CC(=O)C1CCCCC1=O` (stereo unspecified) the Potency [1] was “inactive”, the outcome [2] was “inactive” and the Potency [3] was “inactive”. The Potency [4] was “inactive” and the Potency [5] was “inactive”.

In the case of `CCCCN(CCC(=O)OCC)C(C)=O`, the Potency [1] is reported as “inactive”, the outcome [2] is reported as “inactive” and the Potency [3] is reported as “inactive”. The Potency [4] was “inactive”, the Potency [5] was “inactive” and the Potency [6] was 35.6 µM (active).

In the case of `CCCCCCC1CCC(=O)O1` (stereo unspecified), the Potency [1] is reported as “inactive”, the outcome [2] is reported as “inactive” and the Potency [3] is reported as “inactive”. For the same molecule, the Potency [4] was “inactive” and the Potency [5] was “inactive”.

With `O=S(=O)(O)c1cccc2ccccc12` the Potency [1] was “inactive”, the outcome [2] was “inactive” and the Potency [3] was “inactive”. For the same molecule, the Potency [4] was “inactive” and the Potency [5] was “inactive”.

For `O=C(CO)[C@@H](O)[C@H](O)[C@@H](O)CO`, the Potency [1] was “inactive”, the outcome [2] was “inactive” and the Potency [3] was “inactive”. The Potency [4] was “inactive”, the Potency [5] was “inactive” and the Potency [6] was “inactive”.

With `COC(=O)Nc1ccc(Cl)c(Cl)c1` the Potency [1] was “inactive”, the outcome [2] was “inactive” and the Potency [3] was “inactive”. The Potency [4] was 60.8 µM (active), the Potency [5] was “inactive” and the Potency [6] was 17.7 µM (active).

With `Cc1nc(C2CCCCC2)c(-c2ccc(S(N)(=O)=O)c(F)c2)o1` the Potency [1] was “inactive”, the outcome [2] was “inactive” and the Potency [3] was “inactive”. The Potency [4] was 21.1 µM (active), the Potency [5] was 13.8 µM (active) and the Potency [6] was 38.9 µM (active).

For `CN(C)CCN(C)CCN(C)C`, the Potency [1] was “inactive”, the outcome [2] was “inactive” and the Potency [3] was “inactive”. For the same molecule, the Potency [4] was 29.6 µM (active) and the Potency [5] was “inactive”.

With `CCN[C@H]1C[C@H](C)S(=O)(=O)c2sc(S(N)(=O)=O)cc21` the Potency [1] was “inactive”, the outcome [2] was “inactive” and the Potency [3] was “inactive”. The Potency [4] was “inactive”, the max activation [7] was 0.198% and the Potency [8] was “inactive”. For the same molecule, the Potency [9] was “inactive”, the Potency [5] was “inactive” and the Potency [10] was “inactive”.

In the case of `O=C1CCCCCCCCCCCCCCO1`, the Potency [1] is reported as “inactive”, the outcome [2] is reported as “inactive” and the Potency [3] is reported as “inactive”. For the same molecule, the Potency [4] was “inactive”, the Potency [5] was “inactive” and the Potency [6] was “inactive”.

With `Nc1ccn([C@@H]2O[C@H](CO)[C@@H](O)C2O)c(=O)n1` (stereo partly specified) the Potency [1] was “inactive”, the outcome [2] was “inactive” and the Potency [3] was “inactive”. For the same molecule, the Potency [4] was “inactive”, the max activation [7] was -0.294% and the Potency [9] was “inactive”. For the same molecule, the Potency [5] was “inactive”.

For `CN(C)[C@@H]1C(=O)C(C(=O)NCN2CCCC2)=C(O)[C@@]2(O)C(=O)C3=C(O)c4c(O)cccc4[C@@](C)(O)C3C[C@@H]12` (stereo partly specified), the Potency [1] was “inactive”, the outcome [2] was “inactive” and the Potency [3] was “inactive”. The Potency [4] was “inactive”, the max activation [7] was 1.07% and -3.86% and the Potency [8] was “inactive”. For the same molecule, the Potency [9] was “inactive” and the Potency [10] was “inactive”.

For `CCCOC(=O)CC`, the Potency [1] was “inactive”, the outcome [2] was “inactive” and the Potency [3] was “inactive”. The Potency [4] was “inactive”, the Potency [5] was “inactive” and the Potency [6] was “inactive”.

For `C[C@@H]1C[C@H]2[C@@H]3C[C@H](F)C4=CC(=O)C(Cl)=C[C@]4(C)[C@@]3(F)[C@@H](O)C[C@]2(C)[C@@]1(O)C(=O)CO`, the Potency [1] was “inactive”, the outcome [2] was “inactive” and the Potency [3] was “inactive”. The Potency [4] was 2.11 µM (active), the Potency [7] was 0.1 µM (active) and the Potency [8] was 12.6 µM (active). The Potency [6] was 8.71 µM (active).

For `C1CCC2(CCCCO2)OC1`, the Potency [1] was “inactive”, the outcome [2] was “inactive” and the Potency [3] was “inactive”. The Potency [4] was “inactive”, the Potency [5] was “inactive” and the Potency [6] was “inactive”. For the same molecule, the Potency [10] was “inactive”.

With `CC(C)(C)c1ccc(-c2ccc(C(C)(C)C)cc2)cc1` the Potency [1] was “inactive”, the outcome [2] was “inactive” and the Potency [3] was “inactive”. For the same molecule, the Potency [4] was “inactive”, the Potency [5] was “inactive” and the Potency [6] was “inactive”. The Potency [10] was “inactive”.

— PubChem BioAssay (Tox21)
